Here are results for 40 targets from the supplement of paper PMC10849652.

About 7,900 targets were measured; listed, in parts, are those with a hit and a random draw of the rest. About 0.6% of all pairs of compound and target were hits. Unmarked numbers belong to inactive results.

Sequence of UniProt Q13011 (Q13011 whole entry, looked up): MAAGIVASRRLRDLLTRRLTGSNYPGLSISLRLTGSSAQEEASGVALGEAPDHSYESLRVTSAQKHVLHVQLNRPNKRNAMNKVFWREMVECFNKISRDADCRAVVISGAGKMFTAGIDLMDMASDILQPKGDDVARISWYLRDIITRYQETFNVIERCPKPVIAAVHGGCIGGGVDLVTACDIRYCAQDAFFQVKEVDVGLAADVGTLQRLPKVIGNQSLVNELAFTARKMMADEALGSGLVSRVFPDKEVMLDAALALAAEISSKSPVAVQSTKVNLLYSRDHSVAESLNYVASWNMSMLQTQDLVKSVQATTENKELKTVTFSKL
Sequence of UniProt Q8N5C7 (Q8N5C7 whole entry, looked up): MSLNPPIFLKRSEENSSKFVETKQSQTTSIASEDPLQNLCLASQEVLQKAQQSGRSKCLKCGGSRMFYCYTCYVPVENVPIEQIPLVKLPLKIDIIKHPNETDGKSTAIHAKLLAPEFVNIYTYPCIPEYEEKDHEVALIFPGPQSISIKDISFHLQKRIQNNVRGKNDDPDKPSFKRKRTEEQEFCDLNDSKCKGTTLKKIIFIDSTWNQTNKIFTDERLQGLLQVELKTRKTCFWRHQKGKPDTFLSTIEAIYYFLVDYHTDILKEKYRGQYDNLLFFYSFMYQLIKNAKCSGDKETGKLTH
Sequence of UniProt Q8N3D4 (Q8N3D4 whole entry, looked up): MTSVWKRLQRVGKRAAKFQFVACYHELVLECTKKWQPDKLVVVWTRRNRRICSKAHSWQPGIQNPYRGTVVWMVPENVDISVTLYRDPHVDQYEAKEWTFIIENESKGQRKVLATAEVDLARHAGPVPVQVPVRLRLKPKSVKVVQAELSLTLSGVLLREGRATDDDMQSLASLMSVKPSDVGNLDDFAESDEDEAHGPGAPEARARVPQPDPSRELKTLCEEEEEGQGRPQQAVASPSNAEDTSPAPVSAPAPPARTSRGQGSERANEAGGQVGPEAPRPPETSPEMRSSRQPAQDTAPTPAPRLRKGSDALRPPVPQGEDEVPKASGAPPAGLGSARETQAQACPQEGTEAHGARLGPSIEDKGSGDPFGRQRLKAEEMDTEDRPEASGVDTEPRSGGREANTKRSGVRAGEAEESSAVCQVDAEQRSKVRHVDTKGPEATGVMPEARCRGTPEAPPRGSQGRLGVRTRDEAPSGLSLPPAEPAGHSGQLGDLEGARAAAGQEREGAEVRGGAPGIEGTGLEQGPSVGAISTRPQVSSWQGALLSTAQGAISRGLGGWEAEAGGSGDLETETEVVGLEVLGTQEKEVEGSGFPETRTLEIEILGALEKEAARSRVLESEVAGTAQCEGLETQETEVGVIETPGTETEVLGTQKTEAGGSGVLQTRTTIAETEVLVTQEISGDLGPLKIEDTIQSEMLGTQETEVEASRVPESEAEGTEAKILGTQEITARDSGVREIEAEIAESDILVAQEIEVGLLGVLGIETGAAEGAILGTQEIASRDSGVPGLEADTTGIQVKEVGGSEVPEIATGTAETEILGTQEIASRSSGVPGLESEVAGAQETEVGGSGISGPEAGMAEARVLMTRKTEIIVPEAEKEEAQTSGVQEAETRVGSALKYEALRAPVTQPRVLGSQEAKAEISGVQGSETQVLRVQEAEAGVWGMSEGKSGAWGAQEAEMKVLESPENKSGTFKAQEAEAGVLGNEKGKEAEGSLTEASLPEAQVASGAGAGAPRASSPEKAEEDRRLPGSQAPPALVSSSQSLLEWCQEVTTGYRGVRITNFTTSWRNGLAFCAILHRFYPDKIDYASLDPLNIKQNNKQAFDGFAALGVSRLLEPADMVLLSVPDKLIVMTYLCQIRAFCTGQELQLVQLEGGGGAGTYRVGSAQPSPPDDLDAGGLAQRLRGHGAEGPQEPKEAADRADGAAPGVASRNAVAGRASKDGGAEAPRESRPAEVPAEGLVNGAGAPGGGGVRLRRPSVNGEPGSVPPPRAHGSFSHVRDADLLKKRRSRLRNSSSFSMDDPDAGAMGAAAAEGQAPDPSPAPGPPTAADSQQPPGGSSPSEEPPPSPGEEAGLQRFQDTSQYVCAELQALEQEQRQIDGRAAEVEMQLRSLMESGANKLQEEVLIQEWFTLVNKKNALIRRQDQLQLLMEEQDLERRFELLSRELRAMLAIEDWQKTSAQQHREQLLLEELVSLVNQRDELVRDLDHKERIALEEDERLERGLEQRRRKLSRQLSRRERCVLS
Sequence of UniProt Q9NRY5 (Q9NRY5 whole entry, looked up): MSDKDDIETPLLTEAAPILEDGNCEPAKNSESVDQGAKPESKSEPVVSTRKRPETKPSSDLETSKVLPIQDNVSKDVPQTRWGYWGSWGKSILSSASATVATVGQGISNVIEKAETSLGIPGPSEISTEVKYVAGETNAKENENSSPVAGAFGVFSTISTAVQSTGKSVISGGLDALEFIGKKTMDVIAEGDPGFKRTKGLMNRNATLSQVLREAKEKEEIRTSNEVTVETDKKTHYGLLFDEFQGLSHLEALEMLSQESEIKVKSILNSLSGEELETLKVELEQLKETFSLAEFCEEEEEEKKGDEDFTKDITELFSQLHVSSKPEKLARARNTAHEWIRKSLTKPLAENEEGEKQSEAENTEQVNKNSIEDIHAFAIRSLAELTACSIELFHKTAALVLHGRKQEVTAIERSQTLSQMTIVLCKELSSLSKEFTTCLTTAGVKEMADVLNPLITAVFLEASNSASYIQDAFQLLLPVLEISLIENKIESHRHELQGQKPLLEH
Sequence of UniProt O60231 (O60231 whole entry, looked up): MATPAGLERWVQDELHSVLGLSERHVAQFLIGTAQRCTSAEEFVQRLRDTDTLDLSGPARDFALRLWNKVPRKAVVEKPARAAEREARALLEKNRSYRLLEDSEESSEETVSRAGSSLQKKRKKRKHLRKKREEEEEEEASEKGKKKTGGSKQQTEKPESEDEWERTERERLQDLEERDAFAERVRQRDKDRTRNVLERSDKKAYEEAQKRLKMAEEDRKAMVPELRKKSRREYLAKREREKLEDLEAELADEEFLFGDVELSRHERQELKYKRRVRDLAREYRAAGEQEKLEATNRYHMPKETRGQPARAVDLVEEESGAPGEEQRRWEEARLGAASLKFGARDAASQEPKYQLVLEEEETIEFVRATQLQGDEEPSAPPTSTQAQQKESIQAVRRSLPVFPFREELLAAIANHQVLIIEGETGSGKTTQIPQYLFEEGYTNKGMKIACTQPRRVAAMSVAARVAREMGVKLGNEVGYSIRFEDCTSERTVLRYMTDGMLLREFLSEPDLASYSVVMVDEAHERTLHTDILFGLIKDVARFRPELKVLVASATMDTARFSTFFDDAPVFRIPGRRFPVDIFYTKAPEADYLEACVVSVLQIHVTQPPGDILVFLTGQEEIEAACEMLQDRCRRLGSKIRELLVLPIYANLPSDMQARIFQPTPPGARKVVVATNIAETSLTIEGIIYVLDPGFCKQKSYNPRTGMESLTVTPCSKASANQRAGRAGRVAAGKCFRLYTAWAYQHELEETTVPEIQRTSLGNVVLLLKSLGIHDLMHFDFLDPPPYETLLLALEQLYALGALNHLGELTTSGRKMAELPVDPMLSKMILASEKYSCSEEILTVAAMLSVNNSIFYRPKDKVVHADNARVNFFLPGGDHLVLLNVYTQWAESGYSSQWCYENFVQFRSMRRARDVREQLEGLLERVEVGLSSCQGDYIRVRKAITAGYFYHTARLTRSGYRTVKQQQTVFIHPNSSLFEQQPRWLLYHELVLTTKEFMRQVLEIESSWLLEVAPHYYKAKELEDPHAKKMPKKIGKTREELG
Sequence of UniProt O75911 (O75911 whole entry, looked up): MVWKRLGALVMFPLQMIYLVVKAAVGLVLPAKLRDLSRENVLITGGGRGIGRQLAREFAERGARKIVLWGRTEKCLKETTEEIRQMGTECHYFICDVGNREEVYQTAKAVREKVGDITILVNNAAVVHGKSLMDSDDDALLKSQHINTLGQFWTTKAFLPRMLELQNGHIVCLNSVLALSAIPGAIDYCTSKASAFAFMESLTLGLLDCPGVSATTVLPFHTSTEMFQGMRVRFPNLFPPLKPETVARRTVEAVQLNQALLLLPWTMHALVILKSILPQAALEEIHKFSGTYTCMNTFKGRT
Sequence of UniProt O60573 (O60573 whole entry, looked up): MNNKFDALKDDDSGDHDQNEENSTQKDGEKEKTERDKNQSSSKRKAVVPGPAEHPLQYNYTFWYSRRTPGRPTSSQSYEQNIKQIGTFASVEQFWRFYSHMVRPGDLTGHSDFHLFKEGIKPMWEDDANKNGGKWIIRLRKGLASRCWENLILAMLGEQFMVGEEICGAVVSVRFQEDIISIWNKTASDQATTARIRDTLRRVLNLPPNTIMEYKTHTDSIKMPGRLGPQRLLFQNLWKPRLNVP
Sequence of UniProt P09622 (P09622 whole entry, looked up): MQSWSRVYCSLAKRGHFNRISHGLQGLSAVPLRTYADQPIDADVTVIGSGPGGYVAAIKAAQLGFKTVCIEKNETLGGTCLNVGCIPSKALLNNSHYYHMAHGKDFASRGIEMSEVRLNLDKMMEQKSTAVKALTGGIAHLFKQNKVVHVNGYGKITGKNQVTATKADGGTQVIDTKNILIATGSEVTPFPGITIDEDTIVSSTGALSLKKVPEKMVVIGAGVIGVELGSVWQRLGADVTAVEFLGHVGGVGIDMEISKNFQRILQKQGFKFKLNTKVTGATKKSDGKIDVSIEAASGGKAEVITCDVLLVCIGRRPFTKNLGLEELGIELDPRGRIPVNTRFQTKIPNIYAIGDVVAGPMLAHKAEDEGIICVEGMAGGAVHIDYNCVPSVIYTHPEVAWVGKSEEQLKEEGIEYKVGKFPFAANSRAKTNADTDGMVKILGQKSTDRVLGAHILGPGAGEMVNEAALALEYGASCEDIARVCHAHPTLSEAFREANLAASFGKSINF
Sequence of UniProt O75822 (O75822 whole entry, looked up): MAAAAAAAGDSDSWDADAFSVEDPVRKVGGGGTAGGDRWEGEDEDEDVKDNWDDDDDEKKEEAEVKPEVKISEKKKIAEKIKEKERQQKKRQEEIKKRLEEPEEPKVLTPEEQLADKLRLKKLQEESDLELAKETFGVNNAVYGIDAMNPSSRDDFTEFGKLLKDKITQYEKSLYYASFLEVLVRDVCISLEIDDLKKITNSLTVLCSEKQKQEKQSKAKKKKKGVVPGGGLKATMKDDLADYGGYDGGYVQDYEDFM

Compound in one assay: CC1=C(C=C(C=C1)NC(=O)C2=CC(=CC=C2)C(C)(C)C#N)NC3=CC4=C(C=C3)N=CN(C4=O)C
Description: log2 fold change, soluble protein after heating vs DMSO (PISA); higher = thermal stabilisation; K562 cells, 10 uM, 30 min; active = over 0.2 and 3.5 SD of the protein, either way, in both replicates (recomputed). The gist of the method: (§1)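 K562 cells at 2×10^6 cells/mL were given 10 μM compound for 30 min. Aliquots then went through 3 min of heating across 48°C-58°C, were pooled, and were extracted in PBS with 0.5% NP-40 at 4°C, and the supernatant after 21,000xg for 90 min was quantified by TMTpro 16plex LC-MS/MS with channel sums equalised. Thermal stability relative to control samples, from duplicates, is given as log2 fold change.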
DNAJC7 (UniProt Q99615): the log2 fold change is -0.006.

On to EXOC4 (UniProt Q96A65), for which the log2 fold change is -0.021.

Turning to EXOC7 (UniProt Q9UPT5), the log2 fold change was -0.116.

Regarding DPP8 (UniProt Q6V1X1), the log2 fold change is -0.109.

On to EIF4G1 isoform 8 (UniProt Q04637), for which the log2 fold change is -0.028.

In the case of DTWD2 (UniProt Q8NBA8), the log2 fold change was 0.019.

Take ERLIN1 (UniProt O75477): the log2 fold change was 0.011.

With DMAC1 (UniProt Q96GE9), the log2 fold change is -0.173.

Turning to DYRK1A isoform 2 (UniProt Q13627), the log2 fold change was -0.025.

Take ECH1 (UniProt Q13011): the log2 fold change is 0.005.

With EHBP1L1 (UniProt Q8N3D4), the log2 fold change was 0.

Turning to CWC27 (UniProt Q6UX04), the log2 fold change was -0.001.

On to EEF1G isoform 2 (UniProt P26641), for which the log2 fold change is 0.035.

With DLD (UniProt P09622), the log2 fold change is -0.045.

As for DTWD1 (UniProt Q8N5C7), the log2 fold change was 0.05.

As for CTSV (UniProt O60911), the log2 fold change is 0.

As for FAM122A (UniProt Q96E09), the log2 fold change was -0.01.

Consider DTNBP1 (UniProt Q96EV8), for which the log2 fold change is -0.078.

In the case of ERLIN2 (UniProt O94905), the log2 fold change is -0.045.

As for EIF3J (UniProt O75822), the log2 fold change is 0.01.

For CTSB (UniProt P07858), the log2 fold change is -0.035.

For CTU1 (UniProt Q7Z7A3), the log2 fold change was 0.011.

With DHRS7B (UniProt Q6IAN0), the log2 fold change is -0.008.

Take EIF4A1 (UniProt P60842): the log2 fold change was 0.106.

On to DNAJC24 (UniProt Q6P3W2), for which the log2 fold change is -0.024.

As to DCUN1D1 (UniProt Q96GG9), the log2 fold change is -0.027.

Regarding DCAF10 (UniProt Q5QP82), the log2 fold change was -0.024.

Consider DBR1 (UniProt Q9UK59), for which the log2 fold change was -0.005.

EOGT (UniProt Q5NDL2): the log2 fold change is -0.043.

Turning to EIF2AK1 (UniProt Q9BQI3), the log2 fold change was -0.027.

Consider DHCR24 (UniProt Q15392), for which the log2 fold change was 0.248.

As to DTYMK (UniProt P23919), the log2 fold change was -0.001.

For the target ELOVL1 (UniProt Q9BW60), the log2 fold change was -0.035.

Regarding FAM118B (UniProt Q9BPY3), the log2 fold change was 0.

As for EED, A0A5F9ZI63, the log2 fold change was 0.005.

For DHRS3 (UniProt O75911), the log2 fold change is 0.075.

For the target EIF4E2 (UniProt O60573), the log2 fold change was -0.089.

Turning to DHX16 (UniProt O60231), the log2 fold change is -0.014.

For ESYT1 isoform 2 (UniProt Q9BSJ8), the log2 fold change is 0.117.

Take FAM114A2 (UniProt Q9NRY5): the log2 fold change is 0.007.

Compound in a further assay: CC1=C(C=C(C=C1)NC(=O)C2=CC(=CC=C2)N(C)C)NC(=O)C3=CC=C(C=C3)O
The description is as above. The gist of the method: as §1
For DNAJC7 (UniProt Q99615), the log2 fold change was -0.037.

EXOC4 (UniProt Q96A65): the log2 fold change was 0.029.

Consider EXOC7 (UniProt Q9UPT5), for which the log2 fold change was -0.057.

Consider DPP8 (UniProt Q6V1X1), for which the log2 fold change was -0.026.

Consider EIF4G1 isoform 8 (UniProt Q04637), for which the log2 fold change is -0.011.

For the target DTWD2 (UniProt Q8NBA8), the log2 fold change is -0.025.

In the case of ERLIN1 (UniProt O75477), the log2 fold change was -0.018.

Turning to DMAC1 (UniProt Q96GE9), the log2 fold change is 0.041.

In the case of DYRK1A isoform 2 (UniProt Q13627), the log2 fold change is 0.061.

For the target ECH1 (UniProt Q13011), the log2 fold change was -0.027.

EHBP1L1 (UniProt Q8N3D4): the log2 fold change was -0.02.

CWC27 (UniProt Q6UX04): the log2 fold change was -0.035.

Take EEF1G isoform 2 (UniProt P26641): the log2 fold change is -0.015.

In the case of DLD (UniProt P09622), the log2 fold change was 0.025.

DTWD1 (UniProt Q8N5C7): the log2 fold change was -0.042.

On to CTSV (UniProt O60911), for which the log2 fold change was 0.019.

On to FAM122A (UniProt Q96E09), for which the log2 fold change was -0.005.

For the target DTNBP1 (UniProt Q96EV8), the log2 fold change is 0.006.

As for ERLIN2 (UniProt O94905), the log2 fold change is -0.024.

In the case of EIF3J (UniProt O75822), the log2 fold change was -0.026.

As to CTSB (UniProt P07858), the log2 fold change is -0.069.

On to CTU1 (UniProt Q7Z7A3), for which the log2 fold change is -0.023.

Take DHRS7B (UniProt Q6IAN0): the log2 fold change is -0.066.

As for EIF4A1 (UniProt P60842), the log2 fold change is -0.017.

As to DNAJC24 (UniProt Q6P3W2), the log2 fold change was 0.368.

For DCUN1D1 (UniProt Q96GG9), the log2 fold change is -0.077.

Consider DCAF10 (UniProt Q5QP82), for which the log2 fold change is 0.121.

Turning to DBR1 (UniProt Q9UK59), the log2 fold change is 0.028.

With EOGT (UniProt Q5NDL2), the log2 fold change was -0.073.

For EIF2AK1 (UniProt Q9BQI3), the log2 fold change is -0.007.

On to DHCR24 (UniProt Q15392), for which the log2 fold change was 0.01.

For the target DTYMK (UniProt P23919), the log2 fold change was 0.05.

Regarding ELOVL1 (UniProt Q9BW60), the log2 fold change is -0.065.

Regarding FAM118B (UniProt Q9BPY3), the log2 fold change was 0.03.

For EED, A0A5F9ZI63, the log2 fold change is -0.067.

In the case of DHRS3 (UniProt O75911), the log2 fold change was -0.037.

As to EIF4E2 (UniProt O60573), the log2 fold change was -0.006.

Regarding DHX16 (UniProt O60231), the log2 fold change is -0.018.

As to ESYT1 isoform 2 (UniProt Q9BSJ8), the log2 fold change was -0.052.

As to FAM114A2 (UniProt Q9NRY5), the log2 fold change was 0.03.
